This is an account of results in ChEMBL document CHEMBL3433997, “St. Jude Leishmania screening dataset” (2016).

Common to all, as to type: functional
For test [1], the target named is Solute carrier family 2, facilitated glucose transporter member 1 (Homo sapiens) (UniProt P11166). Put plainly: ST_JUDE_LEISH: Cytotoxicity at 2uM final concentration against transgenic Leishmania Mexicana promastigotes LmGLUT1 that are glucose transport deficient and complemented with the human glucose transporter GLUT1. Activity is measured by DNA content using SYBR green in vitro.

The target in test [2] is Hexose transporter 1 (Plasmodium falciparum) (UniProt O97467). Nature of the test: ST_JUDE_LEISH: Cytotoxicity at 2uM final concentration against transgenic Leishmania Mexicana promastigotes LmPfHT that are glucose transport deficient and complemented with the Plasmodium falciparum hexose transporter. Activity is measured by DNA content using SYBR green in vitro.
The target of test [3] is Glucose transporter (Leishmania mexicana) (UniProt O61059). Nature of the test: ST_JUDE_LEISH: Cytotoxicity at 2uM final concentration against transgenic Leishmania Mexicana promastigotes LmGT2 that are glucose transport deficient and complemented with the L. Mexicana glucose transporter 2. Activity is measured by DNA content using SYBR green in vitro.

Each structure is given as a SMILES string. “And” between values parts separate entries of the source, which are not always exact repeats. Equal entries are not always repeated.

Sequence of Solute carrier family 2, facilitated glucose transporter member 1 (Homo sapiens) (P11166 whole entry): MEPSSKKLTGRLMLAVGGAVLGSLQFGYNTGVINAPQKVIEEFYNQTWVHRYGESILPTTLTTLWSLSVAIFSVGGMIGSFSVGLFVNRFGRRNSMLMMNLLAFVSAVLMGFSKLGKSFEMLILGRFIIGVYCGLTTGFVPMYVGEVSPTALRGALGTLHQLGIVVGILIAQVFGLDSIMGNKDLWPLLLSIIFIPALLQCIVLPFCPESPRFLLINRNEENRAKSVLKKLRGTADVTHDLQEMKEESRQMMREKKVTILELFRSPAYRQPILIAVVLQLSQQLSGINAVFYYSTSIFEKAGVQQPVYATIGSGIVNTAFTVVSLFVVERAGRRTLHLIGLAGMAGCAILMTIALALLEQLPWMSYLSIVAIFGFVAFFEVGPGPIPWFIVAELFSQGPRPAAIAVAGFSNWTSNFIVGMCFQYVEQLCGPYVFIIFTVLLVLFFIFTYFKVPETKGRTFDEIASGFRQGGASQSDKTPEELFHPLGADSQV

Turning to `O=C(Nc1cccc(-c2cc(-c3c(Cl)cccc3Cl)no2)c1)c1cnc2ccccc2c1`, the inhibition (commonly the drop in the measured response relative to a control, in per cent) was 11.8% in test [1], 9.35% in test [2] and 6.2% in test [3].

Regarding `N#Cc1ccc(/C=C/C(=O)NCCCCCN2CCCN(C(=O)Nc3ccc(Cl)c(C(F)(F)F)c3)CC2)cc1`, the figures for the inhibition in test [1], in test [2] and in test [3] were 1.18%, 1.14% and 1.57%, respectively.

For the molecule `O=C(Nc1ccc(Cl)c(C(F)(F)F)c1)c1ccc(Cl)c([N+](=O)[O-])c1`, the inhibition in test [1] was found to be 6.41%; in test [2] it was 3.41%; in test [3], 0.08%.

Consider `O=C(Cn1c(CCc2cccc(F)c2F)nc(=O)c2ccccc21)N(CCN1CCCCC1)Cc1ccc(-c2ccc(C(F)(F)F)cc2)cc1`, for which the figures for the inhibition in test [1], in test [2] and in test [3] were 6.02%, 4.32% and 4.32%, respectively.

As to `COc1ccc(-c2ccc(NC(=O)c3ccc(C#N)cc3)cc2)cc1CN1CCN(C)CC1`, the figures for the inhibition in test [1], in test [2] and in test [3] were 4.24%, 1.9% and 2.76%, respectively.

As to `Cc1cc(C(F)(F)F)nn1-c1ccc(NC(=O)c2ccco2)cc1`, the inhibition is -2.06% in test [1], -1.65% in test [2] and -1.05% in test [3].

On to `CCOC(=O)c1ccc(N(CCCN(CCCN(c2ccc(C(=O)OCC)cc2)S(=O)(=O)c2ccc(C)cc2)CCc2ccc(O)cc2)S(=O)(=O)c2ccc(C)cc2)cc1`, for which the inhibition in test [1] turned out to be 2.89%; in test [2] it was 2.43%; in test [3], 1.65%.

Turning to `COc1c(CCNCCCCNCCc2cc(Cl)c3ccccc3c2OC)cc(Cl)c2ccccc12`, the inhibition in test [1] turned out to be 102%; in test [2], 100%; in test [3] it was 105%.

For the molecule `COc1ccccc1N1CCN(c2cccc3c2nc(-c2cncc(C#N)c2)n3CCNCc2ccccc2)CC1`, the inhibition in test [1] amounted to 9.96%; in test [2], 7.58%; in test [3], 6.47%.

Take `CCOC(=O)c1nc(-c2cccnc2)[nH]c1NC(=S)NCc1ccccc1`: the values for the inhibition in test [1], in test [2] and in test [3] were 1.58%, 0.92% and 3.75%, respectively.

As for `COc1ccc2nccc([C@@H](O)CN3CCC(NC(=O)/C=C/c4cccc(NC(C)=O)c4)CC3)c2c1`, the figures for the inhibition in test [1], in test [2] and in test [3] were 3.71%, 3.46% and 4.66%, respectively.

`COc1ccc2nccc([C@@H](O)CN3CCC(NC(=O)C(c4cc5ccccc5s4)N4CCN(c5ccccc5OC)CC4)CC3)c2c1` (stereo partly drawn): the inhibition in test [1] was 1.84%; in test [2], 1.89%; in test [3] it was 0.56%.

As to `CCCC(CNCc1cccc(I)c1)CNc1cc(=O)c2ccccc2[nH]1` (stereo not drawn), the inhibition in test [1] was determined as 1.04%; in test [2], 2.83%; in test [3] it was 2.67%.

For the molecule `COc1cc(Cc2cnc(N)nc2N)ccc1OCc1ccc(-c2csnn2)cc1`, the inhibition in test [1] was determined as 9.75%; in test [2], 9.64%; in test [3], 11.7%.

As for `Cc1ccc2nc(C)cc(N/N=C/c3ccc([N+](=O)[O-])cc3)c2c1`, the inhibition in test [1] is 104%; in test [2], 101%; in test [3], 104%.

For `Cc1nc2c(c(O)c1Cl)-c1ccc(Oc3cccc(C(F)(F)F)c3)cc1C2=O`, the inhibition is 2.13% and 1.44% in test [1]; 2.5% and 1.39% in test [2]; 1.75% and 2.09% in test [3].

Take `N#Cc1cccc(NC(=O)c2ccc(S(=O)(=O)NCC3CCCN3CC3CCCCC3)cc2)c1` (stereo not drawn): the figures for the inhibition in test [1], in test [2] and in test [3] were 2.47%, 4.27% and 1.88%, respectively.

Turning to `COc1cccc(CNC[C@@H](O)[C@H](Cc2ccccc2)NC(=O)c2cc3c4c(c2)c(C(C)C)cn4CCS(=O)(=O)N3C)c1`, the values for the inhibition in test [1], in test [2] and in test [3] were 8.36%, 8.07% and 8.04%, respectively.

With `CCc1c(C)nc(-n2nc(C)cc2NC(=O)c2cccc3ccccc23)[nH]c1=O`, the inhibition in test [1] is -3.49%; in test [2] it was -1.41%; in test [3], 3.73%.

As to `COc1ccc2[nH]c(C(=O)Nc3ccc4[nH]c(-c5ccccc5)nc4c3)cc2c1`, the inhibition in test [1] was determined as 4.44%; in test [2] it was 2.1%; in test [3], 0.82%.

In the case of `CCC(C)OC(=O)C1=C(C)NC2=C(C(=O)CC(c3ccc(OC)c(OC)c3)C2)C1c1ccc(C)o1` (stereo not drawn), the inhibition in test [1] is 2.36%; in test [2] it was 8.1%; in test [3], 3.8%.

For the molecule `CCOc1ccccc1NC(=O)C(Sc1nc(C)cc(C)c1C#N)c1ccccc1` (stereo not drawn), the inhibition in test [1] was determined as 6.11%; in test [2], 3.77%; in test [3] it was 6.45%.

For `O=C(N/C(=C/c1cccc([N+](=O)[O-])c1)c1nc2ccccc2[nH]1)c1cccc(Br)c1`, the inhibition was 2.64% in test [1], 1.64% in test [2] and -0.27% in test [3].

Regarding `COc1ccc(Nc2ncc(OC)c(Nc3ccccc3C(N)=O)n2)cc1N1CCN(C)CC1`, the inhibition in test [1] came to 17.6%; in test [2] it was 21.9%; in test [3], 7.83%.

For `COc1nc2c(N3CCN(CCNCc4ccc5c(n4)NC(=O)CO5)CC3)ccnc2cc1F`, the figures for the inhibition in test [1], in test [2] and in test [3] were 4.21%, 2.44% and 0.39%, respectively.

As to `Cn1ncc2c3c(CCN4CCC(NCc5cc6c(cn5)OCCO6)CC4)c(Cl)cnc3ccc21`, the results for the inhibition in test [1], in test [2] and in test [3] were 1.09%, 1.93% and -0.85%, respectively.

For the molecule `Cc1cc(CN2CCC(N3CC(c4ccccc4)(c4ccccc4)OCC3=O)C2)ccc1O` (stereo not drawn), the inhibition in test [1] was 0.59%; in test [2], 0.87%; in test [3], -3.65%.

For the molecule `O=C(Nc1cccc(Cl)c1Cl)Nc1ccnc2ccccc12`, the inhibition in test [1] came to 7.59%; in test [2], 7.42%; in test [3], 5.95%.

On to `CN1CCN(CCCN(Cc2csc(-c3ccc(CNCc4ccccc4)cc3)n2)C(=O)Nc2cc(Cl)cc(Cl)c2)CC1`, for which the inhibition in test [1] turned out to be 9.09%; in test [2], 6.74%; in test [3], 7.7%.

Take `COc1ccccc1CNc1ncc(-c2ccsc2)c(-c2nccs2)n1`: the inhibition is 0.14% in test [1], 0.8% in test [2] and -0.05% in test [3].

Consider `COc1ccc2nc(C)cc(Nc3ccc(Oc4ccc(Cl)c5ccccc45)c(Cl)c3)c2c1`, for which the inhibition in test [1] amounted to 12.8%; in test [2], 10.2%; in test [3], 5.43%.
